The results in this text go back to PubChem BioAssay (Tox21).

Values joined by “and” are separate entries in the source; they are usually repeats but may differ in a detail not shown here. Equal values may be shown once. Inconclusive results are not listed. A call without a number means that no potency is given here. Active and inactive are the calls of the source. Calls follow the shape of the full dose curve.
Potency is read from the fitted curve at half-maximal effect.

The nature of the assay: p53 small molecule agonists, cell-based qHTS assay: qHTS cell viability counter screen (AID 1963581). Also: nearly all actives have a fitted effect of over 45% in size. As to conditions: p53RE-bla HCT-116 viability, ATP luminescence, 16 h; series mostly up to 66 µM; activity change, negative = cytotoxicity: at the top concentration. The text has this:
National Center for Advancing Translational Sciences [NCATS]
Division of Preclinical Innovation [DPI]
U.S. Environmental Protection Agency [EPA]
National Institutes of Environmental Health Sciences [NIEHS]
National Toxicology Program [NTP]
U.S. Food and Drug Administration [FDA]
p53, a tumor suppressor protein, is activated following cellular insult, including DNA damage and other cellular stresses. The activation of p53 regulates cell fate by inducing DNA repair, cell cycle arrest, apoptosis, or cellular senescence. The activation of p53, therefore, is a good indicator of DNA damage and other cellular stresses. The CellSensor p53RE-bla HCT-116 cell line (Invitrogen) contains a stably integrated beta-lactamase reporter gene under control of the p53 response elements. The activation of the reporter gene under culture conditions can be detected by fluorescence intensity. This cell line was used to screen the Tox21 compound library in a 1536-well plate format and to identify agonists that activate the p53 signaling pathway. The cytotoxicity of the Tox21 compound library against the p53 RE-bla HCT-116 cell line was tested in parallel by measuring the intra cellular ATP content in the same wells.
Tox21 Assay Protocol Summary:
The p53RE-bla cells were dispensed at 4,000 cells/5 ul/well in 1536-well black wall/clear bottom plates using a Multidrop dispenser. After the assay plates were incubated at a 37 C/5% CO2 incubator for 5 hours, 23 nL of compounds dissolved in DMSO, positive controls or DMSO only was transferred to the assay plate by a pin tool. The plates were incubated at 37 C for 16 hours. After 1 uL of LiveBLAzerTM B/G FRET substrate was added using a Flying Reagent Dispenser, the plates were incubated at room temperature for 2 hours, and fluorescence intensity was measured by an Envision plate reader. For cell viability readout that measures cytotoxicity, 4 ul/well of CellTiter-Glo reagent was added into the assay plates using a Flying Reagent Dispenser. After 30 min incubation at room temperature, the luminescence intensity in the plates was measured using a ViewLux plate reader.
(In general: qHTS replaces the single test concentration by a dilution series.)
As for `CC(C)NC(C)C`, the Potency entry was “inactive”. Same read-out and setting: next, `O=C(O)COc1cc(Cl)c(Cl)cc1Cl`: “inactive”.

Take `C=C(C)[C@@H]1CC=C(C=O)CC1`: the “activity change, negative = cytotoxicity” value was -2.84% (inactive). Take `NC1(c2ccccc2)CCCCC1`: the “activity change, negative = cytotoxicity” value is -6.08% (inactive). On to `CC(O)CN(CC(C)O)CC(C)O` (stereo not given), for which the Potency entry is “inactive”.

As for `Clc1ccccc1-c1nnc(-c2ccccc2Cl)nn1`, the Potency entry is “inactive”. Regarding `ClCC1CO1` (stereo not given), the “activity change, negative = cytotoxicity” value was 13.7% (inactive). As to `CNc1cnn(-c2cccc(C(F)(F)F)c2)c(=O)c1Cl`, the Potency result is “inactive”. Consider `OCCOc1ccccc1`, for which the Potency result was “inactive”. Turning to `Cc1ccc([N+](=O)[O-])cc1C`, the Potency entry was “inactive”.

Turning to `CCCOC(=O)c1cncn1C(C)c1ccccc1` (stereo not given), the “activity change, negative = cytotoxicity” value was -11.6% [at 30.3 µM] (inactive). On to `CNC(=O)Oc1cccc2c1OC(C)(C)O2`, for which the Potency entry was “inactive”. Still for that read-out and setting: to `O=S(=O)(O)OOS(=O)(=O)O` belongs “inactive”; to `O=c1nc(O)n(Cl)c(=O)n1Cl`, “inactive”. `Cc1cc(-c2cc(C)c(N)c(C)c2)cc(C)c1N`: the Potency result is “inactive”. On to `OC(O)C(Cl)(Cl)Cl`, for which the Potency entry is “inactive”. Turning to `O=c1oc2ccccc2c(O)c1C(CC(O)c1ccc(-c2ccc(Br)cc2)cc1)c1ccccc1` (stereo not given), the Potency was 19.3 µM (active).

As for `O=C(Cl)/C=C/C(=O)Cl`, the “activity change, negative = cytotoxicity” value was 6.73% (inactive). On to `OCCSCSCCO`, for which the “activity change, negative = cytotoxicity” value is -8.89% (inactive).

In the case of `COP(N)(=O)SC` (stereo not given), the Potency entry was “inactive”. On the same count and under the same terms, to `C#CC(C)(C)NC(=O)c1cc(Cl)cc(Cl)c1` belongs “inactive”; to `CCCCOC(=O)COC(=O)c1ccccc1C(=O)OCCCC`, “inactive”. As to `CCOC(=O)N(C)N=O`, the “activity change, negative = cytotoxicity” value was -9.43% (inactive). For `CCCC(C)(COC(N)=O)COC(N)=O`, the “activity change, negative = cytotoxicity” value was 0.73% (inactive). Consider `NCCc1ccc(O)cc1`, for which the Potency result was “inactive”.

For `Cc1ccc(N)c(N)c1`, the Potency entry is “inactive”. As to `N#CCNCC#N`, the “activity change, negative = cytotoxicity” value was 29.3% (inactive). On the same count and under the same terms, to `CC1C=[C-]C=C1.[C-]#[O+].[C-]#[O+].[C-]#[O+].[Mn]` belongs -6.19% (inactive). For the molecule `O=C(O)CCl`, the Potency entry was “inactive”.

In the case of `O=S(=O)(Oc1ccc(Cl)cc1)c1ccc(Cl)cc1`, the Potency result was “inactive”. For `CCCC(C)(COC(N)=O)COC(=O)NC(C)C` (stereo not given), the Potency result was “inactive”. As for `ClCCOCOCCCl`, the “activity change, negative = cytotoxicity” value is 7.84% (inactive). Regarding `Cl/C=C/Cl`, the Potency entry is “inactive”. For `Nc1ccc(-c2ccc(N)cc2)cc1`, the Potency entry is “inactive”. The same measure, in the same setting: to `COS(=O)(=O)OC` belongs “inactive”; to `CCC(C)c1ccc(O)cc1` (stereo not given), “inactive”. On to `CCCCCCCC[N+](C)(CCCCCCCC)CCCCCCCC`, for which the Potency is 9.11 µM (active) and 2.58 µM (active) and 20.4 µM (active). In the case of `CC(C)=CCN1CC[C@@]2(C)c3cc(O)ccc3C[C@@H]1[C@@H]2C`, the “activity change, negative = cytotoxicity” value is 1.4% (inactive). Turning to `CC1(C)Cc2cccc(O)c2O1`, the Potency entry was “inactive”. For the molecule `CCCCCCCCCCCCCCCl`, the “activity change, negative = cytotoxicity” value is 3.1% (inactive).
